In the library only some 13% were active in any assay of this set; here they are far more common.
USP30 block: inhibitors of human USP30 deubiquitinase. inhibition, % at 25 µM. purified USP30, Ub-rhodamine cleavage fluorescence. Ubiquitin carboxyl-terminal hydrolase 30 (Homo sapiens), Q70CQ3. AID 1645860, 2021. 47,000 tested, 5.3% active
Target sequence (Q70CQ3 whole entry, looked up): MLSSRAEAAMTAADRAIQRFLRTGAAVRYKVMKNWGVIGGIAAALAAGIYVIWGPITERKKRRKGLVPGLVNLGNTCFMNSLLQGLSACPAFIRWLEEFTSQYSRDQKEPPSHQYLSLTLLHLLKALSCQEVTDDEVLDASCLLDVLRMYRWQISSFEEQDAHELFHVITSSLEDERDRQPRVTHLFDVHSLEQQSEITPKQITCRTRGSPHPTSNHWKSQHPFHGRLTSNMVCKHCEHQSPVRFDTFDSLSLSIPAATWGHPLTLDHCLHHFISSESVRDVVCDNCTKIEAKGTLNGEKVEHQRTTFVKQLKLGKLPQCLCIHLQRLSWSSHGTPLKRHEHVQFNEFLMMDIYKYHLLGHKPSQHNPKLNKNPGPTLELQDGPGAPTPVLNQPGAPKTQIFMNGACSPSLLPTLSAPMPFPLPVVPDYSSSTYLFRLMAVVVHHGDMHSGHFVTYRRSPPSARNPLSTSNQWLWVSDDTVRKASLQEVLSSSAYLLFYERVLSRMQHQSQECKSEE
UCHL1 inh: inhibitors of human UCHL1 deubiquitinase. Ubiquitin carboxyl-terminal hydrolase isozyme L1 (Homo sapiens), P09936. 47,000 tested, 0.2% active. inhibition, % at 20 µM. purified UCHL1, Ub-rhodamine cleavage fluorescence. AID 1645859, 2021
USP17 block: inhibitors of human USP17 deubiquitinase. Ubiquitin carboxyl-terminal hydrolase 17-like protein 5 (Homo sapiens), A8MUK1. purified USP17, Ub-rhodamine cleavage fluorescence, 3 h. inhibition, % at 50 µM. 47,000 tested, 6.5% active. AID 1645855, 2021
USP10 block: inhibitors of human USP10 deubiquitinase. purified USP10, Ub-rhodamine fluorescence, 60 min. 47,000 tested, 1.1% active. inhibition, % at 20 µM. Ubiquitin carboxyl-terminal hydrolase 10 (Homo sapiens), Q14694
USP7 block: inhibitors of human USP7 deubiquitinase | Ubiquitin carboxyl-terminal hydrolase 7 (Homo sapiens), Q93009 | purified USP7, Ub-rhodamine cleavage fluorescence | inhibition, % at 20 µM | 47,000 tested, 0.3% active
USP8 block: inhibitors of human USP8 deubiquitinase; purified USP8, Ub-rhodamine cleavage fluorescence, 30 min; inhibition, % at 20 µM; 47,000 tested, 4.2% active
An asterisk follows results filed as active; i = inactive; · = no result shown. No stated cut-off is given here; in the data, active means inhibition above about 30%; inactive means the rest.

SMILES	USP30 block	UCHL1 inh	USP17 block	USP10 block	USP7 block	USP8 block
CCCCCC1OC(=O)c2c(C)cccc2Oc2ccc(O)c(C=O)c2/C=C/C1O (configuration not stated)	73*	41*	81*	31*	-98	14
COc1ccc(-c2nnn(CC(=O)NCCc3ccccc3)n2)cc1OC	22	1	47*	-1	5	0
Cn1cc(S(=O)(=O)N2CCCCCC2)cc1C(=O)Nc1ccc(F)cc1	15	4	50*	8	5	11
COc1ccccc1-c1nc2c3c(C)c(C)n(-c4ccc(Br)cn4)c3ncn2n1	-149	0	51*	-7	6	14
O=C(Nc1ccc(F)cc1)Nc1ccccc1OCc1cc(=O)n2ccccc2n1	46*	-1	41*	25	5	43*
C(=C\c1ccccc1)/CSc1nnc(-c2ccco2)o1	9	-1	19	5	-24	-2
COc1cccc(CNC(=O)CCC(=O)N2CCCn3nc(C)cc32)c1	17	5	6	0	4	12
Cc1cc(-c2ccc(S(=O)(=O)N(C)Cc3ccccc3)s2)on1	2	1	0	2	4	8
O=C(c1ccco1)C1C2C(=O)N(c3cccc(C(F)(F)F)c3)C(=O)C2C2c3ccccc3C=CN12 (configuration not stated)	i	-77	-128	-3	-101	-73
CCCCCC(=O)C(CCCC)c1oc(=O)c(CCCC)c(O)c1CCCC (configuration not stated)	25	10	30*	39*	14	20
CCOC(=O)c1csc(NC(=O)c2ccccc2Br)n1	5	-1	0	3	-4	-4
Cn1ccc2c(cc(C(=O)NCCC3=CCCCC3)n2C)c1=O	14	0	3	-1	-1	-4
c1ccc(-c2csc3nc(CN4CCOCC4)nc(NC4CCCc5ccccc54)c23)cc1 (configuration not stated)	21	9	29	6	12	16
Cc1noc(-c2ccc3nnc(CC(=O)Nc4ccc(F)c(C)c4)n3c2)n1	-36	-3	-9	-2	1	-240
COc1cccc(CC(=O)N2C[C@H]3C[C@H]4[C@](C2)(CN(CCC(C)C)S4(=O)=O)O3)c1	6	0	-5	0	1	-31
Cc1ccc(S(=O)(=O)Nc2ccc(O)c(S(=O)(=O)c3ccc(C)cc3)c2)cc1	20	5	10	13	7	33*
COc1cc(C)ccc1-n1c(-c2ccc(F)cc2)cn2c3c(=O)n(C)c(=O)n(C)c3nc12	39*	6	43*	-1	-11	9
CC1CCCN(S(=O)(=O)c2cc3cc(F)ccc3oc2=O)C1 (configuration not stated)	15	1	58*	3	3	3
CS(=O)(=O)N1CCN(c2ccccc2NC(=O)COc2ccc(Br)cc2)CC1	·	9	93*	72*	63*	92*
O=S(=O)(NC(c1ccccc1)c1ccccc1)c1ccc(-n2cnnn2)cc1	49*	2	44*	3	-3	1
O=C(CCC(=O)N(c1ccccc1)c1ccccc1)Nc1ccc(F)cc1	6	-1	-5	4	-43	1
Cc1cccc(CSc2nc(-c3ccco3)nc3c2c(=O)n(C)c(=O)n3C)c1	10	0	0	2	-2	-3
CCc1ccc(N2CC(c3nnc(NC(=O)Cc4ccc(C)cc4)s3)CC2=O)cc1 (configuration not stated)	33*	0	50*	11	11	-70
COc1ccc(S(=O)(=O)N2Cc3ccccc3CC2C(=O)Nc2nc3c(s2)CCCC3)cc1OC (configuration not stated)	5	6	-6	9	5	-6
O=S(=O)(c1ccc2nc(NC3CCCC3)ccc2c1)N1CCCC1	-26	2	-50	-2	-13	-219
SMILES	USP30 block	UCHL1 inh	USP17 block	USP10 block	USP7 block	USP8 block
O=c1cc(CN2CCc3ccccc3C2)nc2nc(NCc3ccc(Cl)cc3)[nH]n12	49*	1	28	9	9	-85
CCN(CCCNC(=O)c1ccc(Cn2c(=O)[nH]c3ccccc3c2=O)cc1)c1ccccc1	3	1	59*	16	6	6
COc1ccc(C(=O)Nc2ccc(O)cc2C(=O)O)cc1OC	32*	5	18	4	7	33*
Cc1cccc(NC(=O)c2ccc(N3CCCC3)nn2)n1	5	2	-3	-2	0	-6
COc1cc2c(cc1OC)CN(c1ncnc3scc(-c4ccccc4)c13)CC2	-28	-8	-42	-9	-19	37*
Cc1cc(C(=O)COc2ncnc3sccc23)c(C)n1CC1COc2ccccc2O1 (configuration not stated)	-120	-16	·	-10	-11	6
COc1ccc(OC)c(NC(=O)c2cc(Cl)ccc2OC)c1	16	1	62*	6	9	5
NCC(=O)N1CCCC2(Cc3ccccc3CN2S(=O)(=O)c2ccccc2)C1 (configuration not stated)	44*	1	-9	-1	0	-215
COc1ccc(CNc2nc3c(c(=O)n2C)CCN(C(=O)NC2CCCC2)C3)cc1	-21	3	1	0	6	4
N#Cc1c(-c2ccco2)ccn2nc(-c3ccc(Cl)cc3Cl)nc12	-46	1	46*	-4	2	43*
COc1ccc(C(=O)[C@@H]2[C@H](C(=O)OC(c3ccccc3)c3ccccc3)N3c4ccccc4C=CC3[C@@]23C(=O)Nc2ccccc23)cc1 (some centres not stated)	-213	-1	0	-7	-19	45*
C[C@H]1CCC[C@]2(C)C[C@H]3OC(=O)C(CN4CCc5ccccc5C4)[C@H]3C=C12 (some centres not stated)	6	0	-8	12	4	-4
O=C1NCc2ccccc2CC12CCN(Cc1cccc3ccccc13)C2 (configuration not stated)	32*	9	10	9	9	6
COc1cccc(C(=O)N[C@@H]2CC[C@@H](Oc3ccccc3)[C@H](O)[C@H]2O)c1	12	0	7	-1	-1	11
CCCCOc1cccc(C(=O)Nc2ccc(OCC)c3ncccc23)c1	1	0	47*	-7	-2	83*
CCCOc1ccc(NC(=O)COc2c(C)cccc2C)c2cccnc12	-218	2	4	-1	5	-17
O=C(NCCc1c[nH]c2ccccc12)c1cc2sccc2n1Cc1ccccc1	-21	1	44*	11	-11	11
CCOc1ccc2oc(C(=O)OCC(=O)c3ccc(Br)cc3)c(C)c2c1	-97	-5	-4	4	4	-5
O=C(CC(c1cccc(F)c1)n1cccc1)NCc1ccc(Cl)cc1 (configuration not stated)	38*	7	5	10	-67	11
